{
  "source": "paper PMC5540273",
  "about": "(PLoS ONE, 2017);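 further: KINOMEscan kinase panel screen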",
  "data": [
    {"tested_on": "RIOK2", "settings": "concentration: 1 μM, replicates: in singlicate; n = 1", "units": {"%Inh": "%"}, "values": [
      {"smiles": "COc1ccc(Nc2ncc(C#N)c(Nc3ccccc3C(N)=O)n2)cc1N1CCN(C)CC1.Cl", "note": "[GSK1558669]", "%Inh": 98.7},
      {"smiles": "O=C(Nc1cccc(-c2nn3ncccc3c2-c2ccnc(Nc3cccc(C(F)(F)F)c3)n2)c1)c1c(F)cccc1F", "note": "[GSK299495]", "%Inh": 0},
      {"smiles": "Cc1cccc(-c2nc(Nc3ccc4ncsc4c3)c3ccccc3n2)n1", "note": "[GW867588]", "%Inh": 31},
      {"smiles": "Cl.Nc1ncnc2occ(-c3ccc(NC(=O)Nc4cc(C(F)(F)F)ccc4F)cc3)c12", "note": "[SB-707548]", "%Inh": 0},
      {"smiles": "C[C@@H](Oc1cc(-n2cnc3ccc(NC(=O)NC(C)(C)C)cc32)sc1C(N)=O)c1ccccc1Cl", "note": "[GSK346294]", "%Inh": 0},
      {"smiles": "c1ccc(-c2cc(-c3c[nH]nc3-c3ccccn3)ccn2)cc1", "note": "[GW576604]", "%Inh": 1},
      {"smiles": "Cc1nnc(-c2ccc3occ(-c4ccc(C(C)O)cc4)c3c2)o1", "note": "(centres unmarked)", "%Inh": 36},
      {"smiles": "CC(C)Oc1ccc2c(-c3ccnc(Nc4ccc(N5CCN(C)CC5)cc4)n3)cnn2n1", "note": "[GW696155]", "%Inh": 90},
      {"smiles": "NS(=O)(=O)c1cccc(-c2ccc3ncc(N4CCOCC4)nc3c2)c1", "note": "[GSK1535721]", "%Inh": 41},
      {"smiles": "Cl.Cl.Cl.Fc1ccc(-c2ncn(C3CCNCC3)c2-c2ccnc(Nc3ccccc3)n2)cc1", "note": "[SB-238039]", "%Inh": 0},
      {"smiles": "Fc1ccc(-c2ncn(CCCN3CCOCC3)c2-c2ccccn2)cc1", "note": "[SB-211742]", "%Inh": 0},
      {"smiles": "CN(C1=C(c2ccccc2)C(=O)NC1=O)c1ccccc1", "note": "[SB-334860]", "%Inh": 4},
      {"smiles": "CCc1nc(-c2cccc(C)c2)c(-c2ccnc(NCc3ccccc3)c2)s1", "%Inh": 0},
      {"smiles": "O=C(NCCNc1ccnc(Nc2ccc(F)cc2)n1)Nc1ccccc1F", "note": "[GSK1379880]", "%Inh": 5},
      {"smiles": "O=c1cc(N2CCOCC2)nc2n(Cc3cccc(F)c3)ccn12", "note": "[GSK2297430]", "%Inh": 11},
      {"smiles": "CC(C)(C)n1cnc2c(N)ncnc21", "note": "[SKF-97359]", "%Inh": 0},
      {"smiles": "O=c1cc(N2CCOCC2)nc2n(Cc3cccc(C(F)(F)F)c3)ccn12", "note": "[GSK2297543]", "%Inh": 7},
      {"smiles": "Cc1cccc(Cn2ccn3c(=O)cc(N4CCOCC4)nc23)c1", "note": "[GSK2297542]", "%Inh": 29},
      {"smiles": "O=C(NCCNc1ccnc(Nc2ccc(F)cc2)n1)c1cc2ccccc2s1", "note": "[GSK1379874]", "%Inh": 0},
      {"smiles": "Cn1ccc2ncnc(Oc3ccc(NC(=O)Nc4ccncc4)c(Cl)c3)c21", "%Inh": 0},
      {"smiles": "COc1ccc(COc2cc(-n3cnc4ccccc43)sc2C(N)=O)cc1", "note": "[GSK1024304]", "%Inh": 80},
      {"smiles": "Cc1ccc(C(=O)NCC(N)=O)cc1-n1c(C)cc(OCc2ccc(F)cc2F)c(Br)c1=O", "%Inh": 0},
      {"smiles": "Cc1ccc(NC(=O)c2ccnc(N3CCN(C)CC3)c2)cc1-c1ccc(C(=O)NCC2CC2)cc1", "note": "[GW775604]", "%Inh": 0},
      {"smiles": "Fc1ccc(-c2nn3c(OCC(F)(F)F)cccc3c2-c2ccncc2)cc1", "note": "[GW514784]", "%Inh": 0},
      {"smiles": "Fc1ccc(-c2ncn(CCCN3CCOCC3)c2-c2cccnc2)cc1", "note": "[SB-211743]", "%Inh": 53},
      {"smiles": "O=C(NOCC1CC1)c1ccc(F)c(F)c1Nc1ccc(I)cc1Cl", "%Inh": 0},
      {"smiles": "O=C(Nc1n[nH]c2cc(-c3cccc(F)c3)ccc12)C1CC1", "note": "[SB-735464]", "%Inh": 40},
      {"smiles": "COc1ccc(Nc2nccc(N3CCC(NC(=O)Nc4cccc(C(C)=O)c4)C3)n2)cc1", "note": "(centres unmarked) [GSK1379731]", "%Inh": 0},
      {"smiles": "N#Cc1ccc(-c2cc(-c3c[nH]nc3-c3ccccn3)ccn2)cc1", "note": "[GW693028]", "%Inh": 0},
      {"smiles": "COC(=O)Nc1nc2cc(Oc3ccc(NC(=O)Nc4cc(F)ccc4F)cc3)ccc2[nH]1.Cl", "note": "[GW701424]", "%Inh": 0},
      {"smiles": "O=c1cc(N2CCOCC2)nc2n(Cc3cccc4ccccc34)ccn12", "note": "[GSK2333389]", "%Inh": 47},
      {"smiles": "c1ccc(-c2n[nH]cc2-c2ccnc3ccccc23)nc1", "note": "[GW271431]", "%Inh": 11},
      {"smiles": "Nc1nccc(-c2c(-c3ccc(F)cc3)ncn2C2CCN(CC(F)(F)F)CC2)n1", "note": "[SB-236560]", "%Inh": 0},
      {"smiles": "NCC(NC(=O)c1cc(-c2cn[nH]c2)c(-c2ccnc3[nH]ccc23)s1)c1ccccc1.O=C(O)C(F)(F)F.O=C(O)C(F)(F)F", "note": "(centres unmarked) [GSK1325775]", "%Inh": 34},
      {"smiles": "Cc1c2ccc(N(C)c3ccnc(Nc4cccc(S(N)(=O)=O)c4)n3)cc2nn1Cc1ccccc1.Cl.Cl", "note": "[GW787226]", "%Inh": 15},
      {"smiles": "COc1ccc(S(=O)(=O)NC2CCN(c3cc(C)nc(Nc4cccc(C#N)c4)n3)CC2)cc1.O=C(O)C(F)(F)F", "note": "[GSK1653539]", "%Inh": 0}
    ]},
    {"tested_on": "RIOK3", "settings": "concentration: 1 μM, replicates: in singlicate; n = 1", "units": {"%Inh": "%"}, "values": [
      {"smiles": "COc1ccc(Nc2ncc(C#N)c(Nc3ccccc3C(N)=O)n2)cc1N1CCN(C)CC1.Cl", "note": "[GSK1558669]", "%Inh": 79},
      {"smiles": "O=C(Nc1cccc(-c2nn3ncccc3c2-c2ccnc(Nc3cccc(C(F)(F)F)c3)n2)c1)c1c(F)cccc1F", "note": "[GSK299495]", "%Inh": 0},
      {"smiles": "Cc1cccc(-c2nc(Nc3ccc4ncsc4c3)c3ccccc3n2)n1", "note": "[GW867588]", "%Inh": 0},
      {"smiles": "Cl.Nc1ncnc2occ(-c3ccc(NC(=O)Nc4cc(C(F)(F)F)ccc4F)cc3)c12", "note": "[SB-707548]", "%Inh": 22},
      {"smiles": "C[C@@H](Oc1cc(-n2cnc3ccc(NC(=O)NC(C)(C)C)cc32)sc1C(N)=O)c1ccccc1Cl", "note": "[GSK346294]", "%Inh": 34},
      {"smiles": "c1ccc(-c2cc(-c3c[nH]nc3-c3ccccn3)ccn2)cc1", "note": "[GW576604]", "%Inh": 25},
      {"smiles": "Cc1nnc(-c2ccc3occ(-c4ccc(C(C)O)cc4)c3c2)o1", "note": "(centres unmarked)", "%Inh": 0},
      {"smiles": "CC(C)Oc1ccc2c(-c3ccnc(Nc4ccc(N5CCN(C)CC5)cc4)n3)cnn2n1", "note": "[GW696155]", "%Inh": 95.4},
      {"smiles": "NS(=O)(=O)c1cccc(-c2ccc3ncc(N4CCOCC4)nc3c2)c1", "note": "[GSK1535721]", "%Inh": 0},
      {"smiles": "Fc1ccc(-c2ncn(CCCN3CCOCC3)c2-c2ccccn2)cc1", "note": "[SB-211742]", "%Inh": 41},
      {"smiles": "CN(C1=C(c2ccccc2)C(=O)NC1=O)c1ccccc1", "note": "[SB-334860]", "%Inh": 0},
      {"smiles": "CCc1nc(-c2cccc(C)c2)c(-c2ccnc(NCc3ccccc3)c2)s1", "%Inh": 22},
      {"smiles": "O=C(NCCNc1ccnc(Nc2ccc(F)cc2)n1)Nc1ccccc1F", "note": "[GSK1379880]", "%Inh": 0},
      {"smiles": "O=c1cc(N2CCOCC2)nc2n(Cc3cccc(F)c3)ccn12", "note": "[GSK2297430]", "%Inh": 35},
      {"smiles": "CC(C)(C)n1cnc2c(N)ncnc21", "note": "[SKF-97359]", "%Inh": 0},
      {"smiles": "O=c1cc(N2CCOCC2)nc2n(Cc3cccc(C(F)(F)F)c3)ccn12", "note": "[GSK2297543]", "%Inh": 19},
      {"smiles": "Cc1cccc(Cn2ccn3c(=O)cc(N4CCOCC4)nc23)c1", "note": "[GSK2297542]", "%Inh": 10},
      {"smiles": "O=C(NCCNc1ccnc(Nc2ccc(F)cc2)n1)c1cc2ccccc2s1", "note": "[GSK1379874]", "%Inh": 24},
      {"smiles": "Cn1ccc2ncnc(Oc3ccc(NC(=O)Nc4ccncc4)c(Cl)c3)c21", "%Inh": 23},
      {"smiles": "COc1ccc(COc2cc(-n3cnc4ccccc43)sc2C(N)=O)cc1", "note": "[GSK1024304]", "%Inh": 0},
      {"smiles": "Cc1ccc(C(=O)NCC(N)=O)cc1-n1c(C)cc(OCc2ccc(F)cc2F)c(Br)c1=O", "%Inh": 0},
      {"smiles": "Cc1ccc(NC(=O)c2ccnc(N3CCN(C)CC3)c2)cc1-c1ccc(C(=O)NCC2CC2)cc1", "note": "[GW775604]", "%Inh": 0},
      {"smiles": "Fc1ccc(-c2nn3c(OCC(F)(F)F)cccc3c2-c2ccncc2)cc1", "note": "[GW514784]", "%Inh": 5},
      {"smiles": "Fc1ccc(-c2ncn(CCCN3CCOCC3)c2-c2cccnc2)cc1", "note": "[SB-211743]", "%Inh": 0},
      {"smiles": "O=C(NOCC1CC1)c1ccc(F)c(F)c1Nc1ccc(I)cc1Cl", "%Inh": 0},
      {"smiles": "O=C(Nc1n[nH]c2cc(-c3cccc(F)c3)ccc12)C1CC1", "note": "[SB-735464]", "%Inh": 0},
      {"smiles": "COc1ccc(Nc2nccc(N3CCC(NC(=O)Nc4cccc(C(C)=O)c4)C3)n2)cc1", "note": "(centres unmarked) [GSK1379731]", "%Inh": 24},
      {"smiles": "N#Cc1ccc(-c2cc(-c3c[nH]nc3-c3ccccn3)ccn2)cc1", "note": "[GW693028]", "%Inh": 0},
      {"smiles": "COC(=O)Nc1nc2cc(Oc3ccc(NC(=O)Nc4cc(F)ccc4F)cc3)ccc2[nH]1.Cl", "note": "[GW701424]", "%Inh": 0},
      {"smiles": "O=c1cc(N2CCOCC2)nc2n(Cc3cccc4ccccc34)ccn12", "note": "[GSK2333389]", "%Inh": 0},
      {"smiles": "c1ccc(-c2n[nH]cc2-c2ccnc3ccccc23)nc1", "note": "[GW271431]", "%Inh": 26},
      {"smiles": "Nc1nccc(-c2c(-c3ccc(F)cc3)ncn2C2CCN(CC(F)(F)F)CC2)n1", "note": "[SB-236560]", "%Inh": 19},
      {"smiles": "NCC(NC(=O)c1cc(-c2cn[nH]c2)c(-c2ccnc3[nH]ccc23)s1)c1ccccc1.O=C(O)C(F)(F)F.O=C(O)C(F)(F)F", "note": "(centres unmarked) [GSK1325775]", "%Inh": 100},
      {"smiles": "Cc1c2ccc(N(C)c3ccnc(Nc4cccc(S(N)(=O)=O)c4)n3)cc2nn1Cc1ccccc1.Cl.Cl", "note": "[GW787226]", "%Inh": 0},
      {"smiles": "COc1ccc(S(=O)(=O)NC2CCN(c3cc(C)nc(Nc4cccc(C#N)c4)n3)CC2)cc1.O=C(O)C(F)(F)F", "note": "[GSK1653539]", "%Inh": 0}
    ]}
  ]
}
